According to PubChem BioAssay (NCI):
Compounds without any hit were thinned out: in the full panel of roughly 83,000, 20% have a hit.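 48-hour exposure, single concentration, 96-well plates; percent growth endpoint where 0 means no net growth. Active: below 10.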 A number with no mark means an inactive call. The source made the active and inactive calls.

Key:
Test in all cases: NCI-60 one-dose screen, 48 h (100 = growth as untreated, 0 = no growth, -100 = all killed)
Details in all cases: 10 µM unless noted
DU-145 prostate = test system: DU-145 prostate
K-562 leukemia = test system: K-562 leukemia
MALME-3M melanoma = test system: MALME-3M melanoma
MDA-MB-231 breast = test system: MDA-MB-231 breast
RXF 393 renal = test system: RXF 393 renal
SF-268 CNS = test system: SF-268 CNS
SF-295 CNS = test system: SF-295 CNS
SF-539 CNS = test system: SF-539 CNS
UACC-257 melanoma = test system: UACC-257 melanoma
M14 melanoma = test system: M14 melanoma

Row | Compound | growth (DU-145 prostate) | growth (K-562 leukemia) | growth (MALME-3M melanoma) | growth (MDA-MB-231 breast) | growth (RXF 393 renal) | growth (SF-268 CNS) | growth (SF-295 CNS) | growth (SF-539 CNS) | growth (UACC-257 melanoma) | growth (M14 melanoma)
1 | Cc1nc2ccc(Nc3nc(Cl)nc(N4CCOCC4)n3)cc2n1Cc1ccccc1 | 94.2% | 25.7% | 96.8% | 64.4% | 65.1% | 77% | 87.3% | 84.7% | 104% | 103%
2 | CCN(CC)CCCC(C)Nc1cnc(C(=O)Nc2cc(C)cc3cccnc23)cn1 (stereo not given) | 80.7% | 25.9% | 107% | 89.2% | 72.3% | 66.1% | 98.9% | 86.9% | 71.7% | 98.6%
3 | CC(=O)OC1Oc2cc(C)c(C)cc2-c2oc(=O)c(-c3ccc(F)cc3)cc21 (stereo not given) | 75.8% | 6.83% (active) | 65.3% | 77.7% | -1.93% (active) | 55.5% | 80.5% | 72.7% | 96% | 38.5%
4 | COc1ccc(-c2nc(-c3ccccc3OCc3ccccc3OC)nc(C)c2C(C)=O)cc1 | 92.8% | 81.6% | 92.5% | 64.3% | 92.6% | 94.7% | 91.8% | 101% | 96% | 84.2%
5 | COc1cc(C2CC(c3ccc(Cl)cc3)=NN2C=O)ccc1OS(=O)(=O)c1ccc(C)cc1 (stereo not given) | 105% | 82.1% | 93.8% | 92.5% | 97.2% | 100% | 87.4% | 89.6% | 85.3% | 84%
6 | Clc1cn2cc(-c3ccc(Cl)c(Cl)c3Cl)nc2s1 | 117% | 92.6% | 101% | 98.5% | 99.8% | 103% | -71.5% (active) | 105% | 112% | 95.3%
7 | COc1cc2nccc(Oc3ccc(NC(=O)C4(C(=O)Nc5ccc(F)cc5)CC4)cc3)c2cc1OC(=O)c1ccc(N)cc1 | 45.3% | -20.9% (active) | 26% | -1.25% (active) | -10.4% (active) | 29.4% | -74.6% (active) | -1.2% (active) | 33.5% | 10.8%
8 | CCCc1n(Cc2ccc3ccccc3n2)cc[n+]1Cc1ccc2ccccc2c1 | 28.6% | 5.05% (active) | -27.3% (active) | -5.49% (active) | 3.02% (active) | 17% | 4.45% (active) | 12.7% | -9.42% (active) | 3.06% (active)
9 | COc1ccc(C(=O)/C=C/c2cn(-c3ccccc3)nc2-c2cccc(Nc3ccnc4cc(Cl)ccc34)c2)cc1 | 86.5% | 85.9% | 57.4% | 70.8% | 95.2% | 89.3% | 106% | 103% | 90.1% | 110%
10 | COc1ccc2[nH]c(C(=O)OCc3ccc4c(Br)cc(Br)c(O)c4n3)cc2c1 | -94.6% (active) | 1.4% (active) | -79.6% (active) | -73.6% (active) | -89.2% (active) | -70.8% (active) | 72.3% | -91.9% (active) | -72.8% (active) | -64.1% (active)
11 | COc1cc2nccc(Oc3ccc(NC(=O)C4(C(=O)Nc5c(F)cc(F)cc5F)CC4)cc3)c2cc1Oc1ccc(N)cn1 | 80.7% | 7.69% (active) | 59% | 65.9% | 65.8% | 55.5% | 30.6% | 21.2% | 53.8% | 56.9%
12 | O=C(CCc1nc2sc3c(c2c(=O)[nH]1)CCC3)NCc1cn(-c2ccccc2)nc1-c1ccccc1 | 48.7% | 84.6% | 47.7% | 11.4% | 48.8% | 65.3% | 46.2% | 83.3% | 98.5% | 74.5%
13 | CCOC(CN1CCN(CC(C)C(=O)c2ccccc2)CC1)c1ccccc1 (stereo not given) | 112% | 115% | 105% | 95.5% | 99.5% | 113% | 92.6% | 111% | 93.2% | 114%
